# Source: PubChem BioAssay (NCATS)
# Results filed as inconclusive are left out. The source made the active and inactive calls. The call rests on the fitted dose curve; in most records, active means well fitted inhibition curve with a large enough effect; inconclusive means small, poorly fitted or top-dose-only effect; inactive means flat fitted curve, though single readings scatter. Where a SMILES comes first, the peptide text is derived from it. Bridges are numbered along the chain shown (N, C = ends). [ ]: non-standard residue; d: D form. The star is where a group is joined. ξ: configuration not given here. d(aThr) = C[C@@H](O)[C@@H](N)C(=O)O; ξThr(3R) = C[C@@H](O)C(N)C(=O)O; X3 = CC[C@@H](C)CCCCC(=O)*; dDab = NCC[C@@H](N)C(=O)O
# Tested on: KB-3-1
# Assay: Cytotoxic Profiling of Annotated Libraries Using Quantitative High-Throughput Screening (AID 1296008); further: nearly all actives have a fitted effect of over 60% in size
# Details: Five cell lines viability, CellTiter-Glo ATP luminescence, 48-72 h; max response: stronger effect = lower value
# Summary of the method: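 Cells exposed to compounds for 48 or 72 hr at 37 degrees Celsius. Viability read as ATP-coupled luminescence with CellTiter-Glo after 10 min at room temperature.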
# On the % scale 0 is the no-effect control and ±100 the full control effect.
row,Structure (SMILES),max response
1,O=C(O)COc1ccc(CCNS(=O)(=O)c2ccccc2)s1,-3.19% (inactive)
2,CC(=NCc1ccccc1)c1ccccc1O,-11.4% (inactive)
3,OCCCNc1ccccc1,2.06% (inactive)
4,CC(C)(C)c1ccc2c(S(=O)(=O)O)c(C(C)(C)C)ccc2c1,3.96% (inactive)
5,O=C(O)[C@H]1CN(C/C=C/P(=O)(O)O)CCN1,9.65% (inactive)
6,CCC[C@@H]1C[C@@H](C(=O)N[C@@H]([C@H]2O[C@H](SC)[C@H](O)[C@@H](O)[C@H]2O)[C@H](C)Cl)N(C)C1,4.39% (inactive)
7,O=C(NNCS(=O)(=O)O)c1ccncc1,-1.07% (inactive)
8,CCN(CC)CCOC[C@H]1O[C@@H](O)[C@H](OCCN(CC)CC)[C@@H](O)[C@@H]1O,8.48% (inactive)
9,CN(CCO)CC(O)Cn1cnc2c1c(=O)n(C)c(=O)n2C (centres undefined) (tested in a mixture with another compound),-4.03% (inactive)
10,O=C(O)c1cc(N=Nc2ccc(O)c(C(=O)O)c2)ccc1O,-1.02% (inactive)
11,CNC(=O)OCc1cccc(COC(=O)NC)n1,2.4% (inactive)
12,CC(C)(CO)[C@@H](O)C(=O)NCCC(=O)NCCSSCCNC(=O)CCNC(=O)[C@H](O)C(C)(C)CO,-0.241% (inactive)
13,CC[C@@H]1/C=C(\C)C[C@H](C)C[C@H](OC)[C@H]2O[C@@](O)(C(=O)C(=O)N3CCCC[C@H]3C(=O)O[C@H](/C(C)=C/[C@@H]3CC[C@@H](Cl)[C@H](OC)C3)[C@H](C)[C@@H](O)CC1=O)[C@H](C)C[C@@H]2OC,-9.83% (inactive)
14,C=C1CC[C@H](O)C/C1=C\C=C1/CCC[C@]2(C)[C@@H]([C@H](C)CCCC(C)C)CC[C@@H]12,-5.93% (inactive)
15,CCCCC[C@H](O)/C=C/[C@H]1[C@H](O)CC(=O)[C@@H]1CCCCCCC(=O)O,3.75% (inactive)
16,CC[C@@H](C)CCCCC(=O)N[C@H](CCN)C(=O)N[C@@H](C(=O)N[C@H](CCN)C(=O)N[C@@H]1CCNC(=O)C([C@@H](C)O)NC(=O)[C@@H](CCN)NC(=O)[C@@H](CCN)NC(=O)[C@@H](CC(C)C)NC(=O)[C@@H](Cc2ccccc2)NC(=O)[C@@H](CCN)NC1=O)[C@@H](C)O (stereo partly drawn) (X3-[dDab][d(aThr)][dDab][dDab][dDab][dF][dL][dDab][dDab][ξThr(3R)]; lactam 4-C),15.7% (inactive)
17,CCN(CC)C(=O)c1cccnc1,-8.56% (inactive)

row,Structure (SMILES),max response
1,O=C1NCCN1c1ncc([N+](=O)[O-])s1,1.83% (inactive)
2,CN(C)C(=O)CCSC(SCCC(=O)O)c1cccc(/C=C/c2ccc3ccc(Cl)cc3n2)c1 (centres undefined),-15.2% (inactive)
3,CCSc1ccc2c(c1)N(CCCN1CCN(C)CC1)c1ccccc1S2,-2.13% (inactive)
4,Cc1nc(NS(=O)(=O)c2ccc(N)cc2)nc(C)c1Br,9.38% (inactive)
5,CC(=O)NCCCS(=O)(=O)O,14.2% (inactive)
6,OCCOCCOCCO,-12.6% (inactive)
7,CCN(CC)CCC(=O)N1c2ccccc2Sc2ccc(C(F)(F)F)cc21,2.13% (inactive)
8,Oc1cccc(O)c1O,0.0163% (inactive)
9,CC(C)(COP(=O)(O)OP(=O)(O)OC[C@H]1O[C@@H](n2cnc3c(N)ncnc32)[C@H](O)[C@@H]1OP(=O)(O)O)C(O)C(=O)NCCC(=O)NCCS (some centres undefined),7.71% (inactive)
10,C=CC(C)(O)CC/C=C(\C)CCC=C(C)C (centres undefined),0.0537% (inactive)
11,NC(=S)NS(=O)(=O)c1ccc(N)cc1,5.24% (inactive)
12,CC1(C)C(\C=C/C=C\C=C/C=C2/N(CCCCS(=O)(=O)O)c3ccc4ccccc4c3C2(C)C)=[N+](CCCCS(=O)(=O)[O-])c2ccc3ccccc3c21,-6.53% (inactive)
13,O=C(O)CC/C=C\CC[C@@H]1[C@@H](N2CCCCC2)[C@@H](O)C[C@@H]1OCc1ccc(-c2ccccc2)cc1,-15.9% (inactive)
14,CCN(CC)CCOc1ccccc1OC,3.77% (inactive)
15,CC(=O)O[C@@H]1CC2CCC1(C)C2(C)C (some centres undefined),-0.31% (inactive)
16,CC1=C[C@H](O)CC(C)(C)[C@H]1/C=C/C(C)=C/C=C/C(C)=C/C=C/C=C(C)/C=C/C=C(C)/C=C/C1=C(C)C[C@@H](O)CC1(C)C,-11% (inactive)
17,NC(=O)c1ccc[n+]([C@@H]2O[C@H](COP(=O)([O-])OP(=O)(O)OC[C@H]3O[C@@H](n4cnc5c(N)ncnc54)[C@H](O)[C@@H]3O)[C@@H](O)[C@H]2O)c1,-2.72% (inactive)
